Among all 48,000 compounds or so, about 13,000 (27%) showed an effect of 50% or more. The list shows a part of the results.

This experiment concerns Wolbachia pipientis. The experiment can be described thus: Anti-Wolbachia Cell-Based Screen. Type of experiment: functional. Further details: scale not given: in the data most compounds retested in dose-response had high values. To be noted: 5 µM.
As for `COc1nc2c(cc1C(=O)NCCc1nc3ccccc3s1)CCC2`, the “Percent Effect” value is recorded as -9.25%.

With `Cc1cc(C(=O)N2CCc3ncc(CN4CCCCC4)n3CC2)no1`, the “Percent Effect” value came to -1.928%.

Consider `CS(=O)(=O)N1CCCC12CCCN(C(=O)c1ccno1)C2` (stereo unspecified), for which the “Percent Effect” value is recorded as -3.748%.

Take `Cc1csc(N2CCN(Cc3cnc(C)s3)CC2C)n1` (stereo unspecified): the “Percent Effect” value was determined as -7.074%.

Turning to `COCCOCCNS(=O)(=O)C1CS(=O)(=O)c2ccccc21` (stereo unspecified), the “Percent Effect” value is 2.377%.

Regarding `O=S(=O)(c1ccccc1)N1CCN(Cc2ccc(F)cc2Br)CC1`, the “Percent Effect” value came out at 23.46%.

For the molecule `Cc1c(C(=O)N2CCC(c3nc(C)n4ccsc34)CC2)cnn1C`, the “Percent Effect” value was determined as 112.4%.

For `NC(=O)C1CCCN(C(=O)c2ccc(-n3ccnc3)cc2)C1` (stereo unspecified), the “Percent Effect” value was 0.2074%.

`CCN(Cc1ccccc1)C(=O)CN1CCCC(Cn2cncn2)C1` (stereo unspecified): the “Percent Effect” value is listed as 3.711%.

In the case of `CCNc1ccnc(-c2ccnc3c2ccn3C)n1`, the “Percent Effect” value turned out to be 5.655%.

Regarding `O=C(c1ccccn1)N1C[C@@H]2CC[C@H](C1)N(C(=O)CCc1cccs1)C2`, the “Percent Effect” value is -9.254%.

With `CCc1cc(O)n2nc(C3CCN(C(=O)c4cccnc4)CC3)cc2n1`, the “Percent Effect” value came out at 97.39%.

In the case of `Cc1csc(Nc2cc(C3CN(c4ccncn4)C3)nc(C)n2)n1`, the “Percent Effect” value was 120.5%.

For the molecule `COC[C@@H]1CC[C@H]2[C@H](CCN2S(=O)(=O)c2cccc(C)c2)O1`, the “Percent Effect” value is on record as 4.659%.

`CN(C)C(=O)N1CCC2(CCCN(CCOc3ccccc3)C2)C1.O=C(O)C(F)(F)F` (stereo unspecified): the “Percent Effect” value is 102.1%.

Consider `CCc1nc(NC(=O)NCCc2cscn2)nn1C`, for which the “Percent Effect” value is listed as -7.78%.

In the case of `CNC(=O)c1cccc(CNC(C)c2cc(Cl)ccc2OC)c1` (stereo unspecified), the “Percent Effect” value is given as 8.961%.

On to `N#Cc1ccc(Nc2nc3c(s2)C(=O)CN(CC2CC2)C3)cc1`, for which the “Percent Effect” value is 122.3%.

Regarding `CN(C)c1ccc(CC2CCCN(c3cnccn3)C2)nn1` (stereo unspecified), the “Percent Effect” value is given as 93.08%.

Consider `CS(=O)(=O)N1CCC2(CC1)CC(CC(=O)N1CCCC1)c1ccccc12` (stereo unspecified), for which the “Percent Effect” value is 5.675%.

Consider `CN(Cc1ccsc1)C(=O)Nc1cccnc1N1CCCC1`, for which the “Percent Effect” value is on record as 3.447%.

Consider `O=C(CSCc1ccccn1)N(Cc1ccsc1)C1CC1`, for which the “Percent Effect” value is -10.63%.

In the case of `COc1cccc(CC(=O)NCCc2nnc3n2CCCCC3)c1`, the “Percent Effect” value is on record as -1.985%.

With `CCC1CN(C(=O)c2cccnc2O)CCC(=O)N1Cc1ccccc1` (stereo unspecified), the “Percent Effect” value worked out at -1.189%.

In the case of `O=C(O)C(F)(F)F.O=C1[C@H]2CN(S(=O)(=O)c3ccccc3)C[C@H]2CN1Cc1cccnc1`, the “Percent Effect” value was found to be 108.5%.

In the case of `CC(=O)NCC(=O)N1CCN(Cc2cccnc2)c2ncccc2C1`, the “Percent Effect” value was -23.25%.

`CCc1ccc(S(=O)(=O)NCC2CCN(c3cnccn3)CC2)s1`: the “Percent Effect” value amounted to 118.2%.

Consider `CN(C)Cc1ccc(C2CCCCN2C(=O)c2cccc(CO)n2)cc1` (stereo unspecified), for which the “Percent Effect” value is recorded as 7.792%.

On to `CCN1c2ccc(-c3cncn3CCCn3ccnc3C)cc2CC1C.Cl` (stereo unspecified), for which the “Percent Effect” value came out at 77.37%.

With `Cc1nn(C)c(Cl)c1CNCCOc1ccc2c(c1)OCO2`, the “Percent Effect” value is given as -10.2%.

Regarding `COc1ccc(C(CC(=O)NCc2n[nH]c(N)n2)c2ccccc2)cc1` (stereo unspecified), the “Percent Effect” value was -21.33%.

Turning to `CC(=O)c1ccc(NC(=O)NCc2cccc(N(C)C)n2)cc1C`, the “Percent Effect” value was -13.49%.

With `CC(NCC1CCN(CCO)CC1)c1cccnc1` (stereo unspecified), the “Percent Effect” value is -1.701%.

As to `Cl.O=C(NC[C@@]1(COc2cnccn2)C[C@@H](O)[C@@H](O)C1)C1CC1`, the “Percent Effect” value is reported as -0.6559%.

On to `Cl.O[C@@H]1CN(Cc2ccc(F)cc2)CC[C@H]1NCc1ccccn1`, for which the “Percent Effect” value is listed as 97.86%.

With `FC(F)(F)c1cc(C2CCN(c3cnccn3)CC2)n2ccnc2n1`, the “Percent Effect” value stood at 100.9%.

In the case of `CCc1nc(C)c(CN2CCN(c3ncnc4c(C)csc34)CC2)[nH]1`, the “Percent Effect” value was found to be 6.188%.

Consider `Cc1ccnc(NC(=O)c2ccc(Br)o2)c1`, for which the “Percent Effect” value was -3.231%.

Regarding `COc1cc(CNCCc2cnn(C)c2)cc2c1OCCO2`, the “Percent Effect” value worked out at -13.22%.

Regarding `CCC(C(=O)NCc1cc(N2CCOCC2)ncn1)n1cccn1` (stereo unspecified), the “Percent Effect” value is given as -0.1761%.

With `CNC(=O)CN1CCC(NC(=O)Cn2cc(C)c3ccccc32)CC1`, the “Percent Effect” value amounted to -8.28%.

`O=C(NCc1nc2ccccc2[nH]1)c1cc2n(n1)CCCO2`: the “Percent Effect” value was 4.478%.

`COCc1cc(N(C)Cc2cc(C(C)(C)C)n[nH]2)ncn1`: the “Percent Effect” value is listed as -4.66%.

As to `Cn1ccc(C(=O)N2C[C@@H]3CCN(c4cccnc4)C[C@@H]3C2)n1.O=C(O)C(F)(F)F`, the “Percent Effect” value came out at -11%.

As for `CSCCC(NC(=O)c1nc(SC)ncc1Cl)C(=O)O` (stereo unspecified), the “Percent Effect” value is reported as 130.6%.

Take `C[S+]([O-])c1ccc(CNc2ccc(F)cc2OC(F)F)cc1` (stereo unspecified): the “Percent Effect” value amounted to 0.9094%.

Consider `CN1CCC(C(=O)N2CCC(c3ccc4c(N)n[nH]c4n3)CC2)CC1`, for which the “Percent Effect” value was found to be 104%.

Turning to `CN(C)Cc1nnc(C2CCCN(c3cc(C(F)(F)F)ccn3)C2)n1C` (stereo unspecified), the “Percent Effect” value is -6.748%.

Turning to `COCc1cc(CNC(=O)c2c(O)cccc2O)n[nH]1`, the “Percent Effect” value is reported as 12.71%.

For the molecule `CN(C)c1ncccc1CNC(=O)NCc1ccco1`, the “Percent Effect” value was -3.644%.

As to `Cc1ccc(NC2CCN(C(=O)c3ccsc3)CC2)nn1`, the “Percent Effect” value was -4.871%.

In the case of `CCc1n[nH]c(C2CN(C(=O)c3ccc4c(c3)COC4)CCO2)n1` (stereo unspecified), the “Percent Effect” value is given as 136%.

Turning to `CCOc1ccc(C(=O)N2Cc3cnc(CC(C)C)nc3C2)o1`, the “Percent Effect” value is given as -22.23%.

As for `N#Cc1cc(F)ccc1CN1CCCCC1Cn1cncn1` (stereo unspecified), the “Percent Effect” value is listed as 7.796%.

On to `CCn1cc(S(=O)(=O)Nc2cccnc2-n2cccn2)nc1C`, for which the “Percent Effect” value is listed as -8.927%.

`Cc1nc(CN2CCCC2C(=O)OCc2ccccc2)oc1C` (stereo unspecified): the “Percent Effect” value is 2.818%.

On to `COc1ccccc1CN1C[C@@H](F)[C@@H](OCc2nc3ccccc3[nH]2)C1`, for which the “Percent Effect” value was 0.7932%.

As to `COC(=O)c1ccc(N2CCN(C(=O)C3CC3)C(C)C2)cc1` (stereo unspecified), the “Percent Effect” value was found to be -9.327%.

Consider `Cn1c(N)nnc1SCc1ccc(Cl)cc1Br`, for which the “Percent Effect” value is given as -13.54%.

`CN(C)c1nc(NCc2ccccc2Cn2cccn2)ncc1F`: the “Percent Effect” value stood at 5.014%.

With `CCC(=O)NCC(=O)N(C)C(c1ccc(Cl)cc1)c1cccnc1` (stereo unspecified), the “Percent Effect” value was found to be 138.5%.

As to `Cc1ccc(C2CCCN(S(=O)(=O)N3CCOCC3)C2)nc1` (stereo unspecified), the “Percent Effect” value worked out at 122.5%.

Consider `CCn1c(C2CCCN(C(=O)C(C)(C)OC)C2)nn(CCN(C)C)c1=O` (stereo unspecified), for which the “Percent Effect” value was -8.02%.

On to `COc1ccc2c(c1)OC1(CCN(Cc3ccc(C)cc3)CC1)CC2=O`, for which the “Percent Effect” value is 104.7%.

With `CC1(C)CC1C(=O)NS(=O)(=O)Cc1cc(-c2ccccc2)no1` (stereo unspecified), the “Percent Effect” value is -6.027%.

Regarding `CCC(CO)N(Cc1ccco1)C(=O)c1cccnc1NC` (stereo unspecified), the “Percent Effect” value is listed as -5.429%.

The values above are taken from ChEMBL document CHEMBL3988442, “University of Dundee, Small-Polar-MMV Screening Library” (2021).
